# Screening data from PubChem BioAssay.
# Compounds with a hit are over-represented: about 3.2% of the library has one in this group of screens.
# Marburg entry inh = inhibitors of Marburg virus binding or cell entry; Marburg virus pseudotyped entry inhibition, cell reporter; Potency, µM (series often up to 37.8 µM), for inactives: at the top dose activity change, negative = inhibition, actives largely listed as inhibitors; 300,000 tested, 1.8% active; AID 540276; calls by dose curve; tested in HEK293 cells
# VACV mCherry inh = vaccinia inhibition (mCherry reporter); Vaccinia virus mCherry reporter infection, fluorescence; Potency, µM (titrated, usually from 36.5 µM), for the others: top-dose activity change, negative = inhibition, most hits filed as inhibitors; 310,000 tested, 0.63% active; calls by dose curve; tested in A549 cells; also: nearly all actives have a fitted effect of over 35% in size
# FMDV antiviral = blocks foot and mouth disease virus. FMDV antiviral cell-based qHTS. Potency, µM (top dose mostly 57.9 µM), inactives show at the top dose activity change, negative = inhibition, most hits filed as inhibitors. 410,000 tested, 1.2% active. AID 1159524; calls by dose curve; tested in HEK293T cells; also: read-out not given here; nearly all actives have a fitted effect of over 45% in size
# Vaccinia Venus = vaccinia inhibition (Venus reporter); 330,000 tested, 0.46% active; AID 720580; Potency, µM (top dose mostly 36.5 µM), for the others: at the top dose activity change, negative = inhibition, hits mostly inhibitors; Vaccinia virus Venus reporter expression, fluorescence; calls by dose curve; tested in A549 cells; also: nearly all actives have a fitted effect of over 30% in size
# LASV entry inh = Lassa virus entry inhibition. 300,000 tested, 1.2% active. AID 540256. Potency, µM (titrated, usually from 37.9 µM), for inactives: top-dose activity change, negative = inhibition, hits mostly inhibitors. Lassa virus pseudotype entry inhibition, cell reporter; calls by dose curve; tested in HEK293 cells; also: nearly all actives have a fitted effect of over 50% in size
# * marks the source's active call; other numbers are inactive results; i = inactive; ? = inconclusive; / = not tested or not shown; ! = repeats disagree; [ ] = dose if it differs, or a comment. % is scaled to controls: 0 for no effect and ±100 for the full control effect; potency is read from the fitted curve at half-maximal effect.
SMILES,Marburg entry inh,VACV mCherry inh,FMDV antiviral,Vaccinia Venus,LASV entry inh
CCOc1ccccc1CNC(=O)c1cc2n(n1)CCCN(Cc1ccc(C)cc1)C2=O,/,-17%,-16%,-17%,-30%[46.1 µM]
C/C=C(/CCC1NCCc2c1[nH]c1ccccc21)[Si](C)(C)C (stereo not given),?,-28%,28µM*,?,?
Cn1ncc(Cl)c1C(=O)N1CCN(c2ccc(Cl)c(Cl)c2)CC1,?,-14%,28µM*,-14%,7%
O=C(CNC(=O)c1ccc(Cl)cc1)OCCCOC(=O)CNC(=O)c1ccc(Cl)cc1,12%,i,-14%,-11%,0%
CN(C)CCCN(C(=O)CCSc1ccccc1)c1nc2cc3c(cc2s1)OCO3,?,?,-19%,?,?
O=C(Cn1c(=O)c(=O)n(Cc2ccccc2)c2ccc(Cl)cc21)Nc1cccc(F)c1,0.79µM*,i,-7%,-9%,?
Cc1ccsc1/C=N/Nc1cccc(C(=O)O)c1,?,-18%,4.5µM*,-5%,?
COc1cccc(/C=C/C(=O)c2ccc3c(c2)OCO3)c1OC,-18%,13µM*,26%,?,14%
O=C(NCCOc1nc(N2CCCCC2)nc(N2CCCCC2)n1)Nc1ccccc1,?,i,10%,-21%,-29%[46.1 µM]
Cc1c(C(=O)Nc2cccc(C(F)(F)F)c2)oc2ccc(S(=O)(=O)N3CCC4(CC3)OCCO4)cc12,/,-15%,16µM*,-25%,29%[46.1 µM]
Cc1[nH]c2ccccc2c1/C=N\NC(=O)c1ccccc1Cl,/,-11%,-12%,-9%,/
CCC1CN(CCNC(=O)C(C)(C)O)Cc2cc(OC)ccc2O1 (stereo not given),/,-13%,-7%,0%,/
COCCn1c(=NC(=O)C2COc3ccccc3O2)sc2cc(S(N)(=O)=O)ccc21 (stereo not given),-6%,-14%,0%,-10%,?
CCCn1c(SCc2nc(-c3ccc(OC)c(OC)c3)no2)nnc1-c1ccccc1,5.6µM*,-21%,-8%,-14%,-26%[46.1 µM]
Clc1ccc2c(c1)C(N1CCNCC1)=Nc1ccccc1O2,10µM*!,-23%,2%,?,?
CCCCCCCSc1cc(OC)c(CCN(C)C)cc1OC,?,?,-17%,10µM*,?
Cc1[nH]c2ccccc2c1/C=N/NC(=O)C1CC1(c1ccccc1)c1ccccc1 (stereo not given),?,?,40µM*,11µM*,?
O=C(NCCN1CCOCC1)c1cnn(-c2nccc(-c3cc4ccccc4o3)n2)c1C1CC1,/,-6%,-11%,-22%,/
O=C(Nc1ccc([N+](=O)[O-])cc1)Nc1nc(-c2ccc(Cl)s2)cs1,?,?,?,5.6µM*,?
CCc1nnc(NC(=O)CSc2nnc(-c3ccccc3O)n2CC)s1,7%,/,-5%,/,4%
Cc1ccc(-c2c(C)n3c4c(=O)n(C)c(=O)n(C)c4nc3n2CCCO)cc1,?,-25%,11µM*,-26%,8.9µM*
NC1N=CC(c2cc3ccccc3oc2=O)S1 (stereo not given),-13%[46.1 µM],/,/,/,/
COC(=O)C1CCN(Cc2ccc3c(c2)CN(C(=O)c2cc(-c4ccc(C)o4)[nH]n2)CCO3)CC1,/,6%,-8%,7%,/
O=C(CSc1nnc(SCc2ccc(Cl)cc2)s1)N/N=C/c1c(Cl)cccc1Cl,?,?,22%,?,3%
CC(=O)OC1CCC2(C)C(CC(=O)C3C2CCC2(C)C(OC(C)=O)CCC32)C1 (stereo not given),3%,-13%,-30%,-15%,1%
SMILES,Marburg entry inh,VACV mCherry inh,FMDV antiviral,Vaccinia Venus,LASV entry inh
Cc1ccc(S(=O)(=O)N(C)C[C@H]2OCc3cn(nn3)CCCC(=O)N([C@H](C)CO)C[C@@H]2C)cc1,/,i,-14%,-14%,/
O=C(CCCSc1nc2ccccc2[nH]1)N1CCN(c2ccc([N+](=O)[O-])cc2)CC1,2%,i,18µM*,-20%,-1%
CC1Cc2ccccc2N1C(=O)CN1CCC(n2nnc3cc(C(F)(F)F)ccc32)CC1 (stereo not given),?,-28%,20µM*,?,-30%
Cc1ccc2nc(-c3ccc(NS(C)(=O)=O)cc3)cc(-c3ccccc3)c2c1,-15%,/,-27%,/,-18%
COc1ccc(Cl)c2sc(N(CCN(C)C)C(=O)CCS(=O)(=O)c3ccc(C)cc3)nc12,5%[46.1 µM],-30%,-29%,-9%,0%
C[C@H](NC(=O)c1ccccc1)C(=O)Nc1nc(-c2ccccn2)cs1,?,-2%,?,-4%,-29%
c1ccc(C(NCc2cccnc2)(c2ccccc2)c2ccccc2)cc1,0%,/,?,/,8.2µM*
COc1cc(/C=C/c2[nH]c(=O)[nH]c(=O)c2[N+](=O)[O-])cc([N+](=O)[O-])c1O,/,/,-19%,/,/
COC(=O)NC(c1cccc(F)c1)C(C(C)=O)C(=O)OC (stereo not given),13%[14.2 µM],/,/,/,/
CN(C)CCCn1c(SCC(=O)Nc2nc(-c3cccc(Br)c3)cs2)nc2ccccc2c1=O,11µM*,-13%,-13%,-9%,?
O=C(Nc1ccc(Cl)cc1Cl)[C@@H]1CC=C[C@@H]2CCN(Cc3ccccc3)C(=O)[C@@H]21,/,-27%,/,-18%,/
Cc1cc(CNC(=O)c2cccc([N+](=O)[O-])c2C)c2ccccc2n1,?,-8%,14µM*,-19%,?
COC(=O)C1=C(C(=O)OC)[C@@H]2N(Cc3ccccc3)c3ccccc3[C@@]23C[C@@H](C(=O)OC)N(C(=O)c2ccc(Br)cc2)C3=N1,/,?,?,10µM*,/
CCN(CC)S(=O)(=O)c1cccc(NC(=O)c2ccc(-n3nc(C)cc3C)cc2)c1,16µM*,?,20µM*,?,?
CCOC(=O)C(c1ccccc1)C(Nc1ccc(F)cc1)c1ccccn1 (stereo not given),/,/,-21%,/,/
COc1ccc(C=CC(=O)c2cc(O)ccc2O)cc1,1%[46.1 µM],7.9µM*,25%,-24%,?
C=CCc1ccccc1OCC(O)CNC1CCCC1 (stereo not given),/,/,-4%,/,/
CN[C@H](C)[C@H](O)c1ccccc1,/,-13%,-18%,-10%,/
O=S(=O)(/C=C/C=C/S(=O)(=O)c1ccccc1)c1ccccc1,?,?,7.9µM*,14µM*,1µM*
CCOc1[nH]c(/N=C/c2ccc(OC)cc2)c(C#N)c1C#N,/,-12%,/,102%,/
COCc1[nH]nc2c1[C@@H](c1cccc(OC)c1)C(C#N)=C(N)O2,-3%,/,/,/,/
CC1=NS(=O)(=O)c2cc(Cl)ccc2N1,13µM*!,0%,43%,-8%,?
